Test results reported in article PMC4552634, “A New Set of Chemical Starting Points with Plasmodium falciparum Transmission-Blocking Potential for Antimalarial Drug Discovery” (PLoS ONE, 2015).
In all, about 13,000 compounds went through this assay and about 3,200 (25%) showed an effect of 50% or more. The list shows a part of the results.

system: P. falciparum stage V gametocytes; parameters: BacTiter-Glo ATP luminescence viability of purified stage V gametocytes in 384-well plates, per cent inhibition versus DMSO; conditions: 48 h, 5 µM; inhibitor

SMILES | % Inhibition [%]
Oc1ccc(CCNc2nc(NCc3ccccc3Oc3ccc(C(F)(F)F)cc3)nc(N3CCNCC3)n2)cc1 [TCMDC-134133] | -9.208
Cc1cc(N(C)C)nc(Nc2ccc(NC(=O)c3c(F)cccc3F)cc2)n1 [TCMDC-124977] | 1.948
CC1(C)N=C(N)N=C(N)N1c1ccc(Oc2ccccc2)cc1 [TCMDC-137712] | 1.861
CC1CCCCC1N(C)C1CCN(CCCNC(=O)C=Cc2cccc(C(F)(F)F)c2)CC1 (stereo not drawn) [TCMDC-124443] | 53.92
O=C(Nc1ccc(NC2=NCCN2)cc1)c1ccc(C(=O)Nc2ccc(NC3=NCCN3)cc2)cc1 [TCMDC-137799] | 30.06
O=C(NCc1ccc(Cl)c(Cl)c1)c1cccc(C2CCCN(Cc3ccc4nc[nH]c4c3)C2)c1 (stereo not drawn) [TCMDC-133067] | -29.33
CN(C)c1ccc(CN2CCC(NC(=O)c3ccc(-c4cccc(F)c4)s3)CC2)cc1 [TCMDC-134327] | -0.6628
O=S(=O)(Nc1cccc(CCN2CCC(N3CCCCC3)CC2)c1)c1ccc(Cl)cc1 [TCMDC-134065] | 22.65
Cc1ccc(NC(=O)c2ccc(CN3CCCN(Cc4cccc(Cl)c4)CC3)cc2)cc1C [TCMDC-136426] | -8.077
CC(=O)c1ccc(-c2cccc3c(CC(=O)Nc4ccc5nccc(N6CCN(C)CC6)c5c4)cccc23)cc1 [TCMDC-139271] | -10.77
CN(C)CCCOC(=O)c1cc2cc(-c3ccccc3)ccc2n1S(=O)(=O)Cc1ccccc1 [TCMDC-139121] | 46.9
COc1cc(NC(=O)Nc2ccc(Br)cc2C(=O)Nc2ccc(Br)cc2)cc(OC)c1OC [TCMDC-139733] | 85.99
C[C@@H](N=C(Nc1ccc(C#N)cc1O)Nc1ccccc1Cl)c1ccc(Br)cc1 [TCMDC-140257] | -91.02
CCC(C)(C)c1ccc(OCCCC(=O)Nc2ccc(Cl)c([N+](=O)[O-])c2)c(C(C)(C)CC)c1 [TCMDC-125721] | -38.1
N#Cc1cccc(NC(=O)Nc2ccc3c(c2)CN(Cc2c[nH]c4ncccc24)C3)c1 [TCMDC-141757] | 5.913
Cc1[nH]c(C)c(-c2ccc(C(=O)c3ccccc3)cc2)c(=O)c1Br [TCMDC-137419] | 74.6
COc1cccc(C2CCN(CCN3CCC(NC(=O)c4ccc(-c5ccc(Cl)cc5)cc4)CC3)CC2)c1 [TCMDC-138833] | -13.87
Cc1cccc2nc(-c3cccc(-c4cccc(C(=O)N5CCCCC5CN5CCC(O)C5)c4)c3)[nH]c12 (stereo not drawn) [TCMDC-132347] | 6.025
COc1ccc2nc(-c3cc(-c4ccc(NC(=O)C(C)C)cc4)cnc3N)[nH]c2c1 [TCMDC-135322] | 10.64
CC(C)NCc1ccc(-c2ccc(CN3CCCC(c4ccccc4)C3)cc2)c(C(=O)NCC2CCCCC2)c1 (centres unmarked) [TCMDC-134699] | 33.35
O=C(NCCCCN1CCCC2c3cccc(O)c3CCC21)c1ccc(-c2ccccc2)cc1 (centres unmarked) [TCMDC-139080] | 37.51
CCN(CC)CCN(Cc1ccc(-c2ccc(C(F)(F)F)cc2)cc1)C(=O)Cn1c(CCc2cccc(F)c2F)cc(=O)cc1-c1ccccc1 [TCMDC-141688] | 100.1

SMILES | % Inhibition [%]
O=C([C@H]1CCCCN1c1ccc([N+](=O)[O-])c2ccccc12)N1CCN(c2ncccn2)CC1 [TCMDC-135504] | -25.11
Cc1cc(N[C@@H](Cc2ccccc2)C(=O)NCc2cccs2)nc(NCCc2cccnc2)n1 [TCMDC-134819] | 56.43
O=[N+]([O-])c1ccc(/C=N/Nc2cc(-c3ccccc3)nc3ccccc23)o1 [TCMDC-142051] | 34.86
O=C(c1ccc(O)c(-c2cc(Cl)cc(Cl)c2)c1)N(CCO)CCO [TCMDC-140160] | -5.034
CC(C)c1ccc(CN2CCCCC(NC(=O)c3cc(-c4ccccc4Cl)cs3)C2)cc1 (centres unmarked) [TCMDC-134464] | -27.61
O=C(Nc1ccc(C(F)(F)F)cc1)NC1CCN(CCCCCNC(=O)C2CC2c2ccc(Cl)c(Cl)c2)CC1 (stereo not drawn) [TCMDC-136256] | 4.226
O=C(NC1CCCCC1)N(Cc1ccc(-c2cccc(CNC3CCCC3)c2)cc1)C1CCN(Cc2ccccc2)CC1 [TCMDC-140638] | 83.36
C[C@H](NC(=O)c1c(OC2CN(C(c3ccccc3)c3ccccc3)C2)c(-c2ccccc2)nc2ccccc12)C1CCCCC1 [TCMDC-135543] | -26.28
COc1ccc2nc3cc(Cl)ccc3c(NCCN(C)C)c2c1 [TCMDC-139093] | 54.53
CCOC(=O)c1ccc(N=C2SC(=Cc3cc(Br)ccc3O)C(=O)N2C)cc1 [TCMDC-125656] | 2.309
O=C(O)c1ccc(OCOCOc2ccc(C(=O)O)c(O)c2)cc1O [TCMDC-131764] | 13.72
COc1cc(NC(=O)c2sc(-c3ccc(Cl)cc3)cc2NC(=O)N2CCCC2)ccc1OCCN1CCCC1 [TCMDC-135404] | 71.79
Cc1c(CCNC(=O)CCCN2CC(C)CC(C)C2)c2ccccc2n1C (centres unmarked) [TCMDC-131457] | 10.13
CN(c1ccccc1)c1ccnc(/N=C(\N)Nc2ccc(Cl)cc2)n1 [TCMDC-138941] | 49.31
O=C(/C=C/c1ccc(Cl)cc1Cl)N1CCC(CCN2CCC(c3c[nH]c4ccccc34)CC2)CC1 [TCMDC-139711] | 81.98
Cc1cccc2[nH]c(-c3cccc(-c4ccc(NC(=O)C(=O)c5cccn5C)cc4)c3)nc12 [TCMDC-136909] | 70.67
CCc1cc(NC(=O)Nc2ccnc3ccccc23)ccc1OC [TCMDC-139354] | 1.366
COc1ccc2nccc([C@@H](O)CN3CCC(NCc4ccc5c(c4)NC(=O)CO5)CC3)c2c1 [TCMDC-140793] | 20.76
CCc1cn(CCS(C)(=O)=O)c2ccc(C(=O)N[C@@H](Cc3ccccc3)[C@H](O)CNC(C)(C)CCCC(C)C)cc12 [TCMDC-135268] | 68.72
CN(C)Cc1ccc(-c2cc3c(Nc4ccc(OCc5cccc(F)c5)c(Cl)c4)ncnc3s2)[nH]1 [TCMDC-135468] | 11.16
O=C(CSc1nc(-c2ccccc2Cl)ns1)Nc1cccc(Cl)c1 [TCMDC-124548] | 67.64
CCNc1cc(C(=O)N[C@@H](Cc2ccccc2)[C@H](O)CNCCc2ccccc2)cc(N2CCCCS2(=O)=O)c1 [TCMDC-135171] | -2.363

SMILES | % Inhibition [%]
CN(C)c1cccc(NC(=O)NC2N=C(c3ccccc3)c3ccccc3N(CC(=O)N(C)c3ccccc3)C2=O)c1 (centres unmarked) [TCMDC-131985] | 33.13
CCCCCN1C(=O)N(c2ccc(Cl)c(Cl)c2)C(N(O)C(=O)Nc2ccc(Cl)c(Cl)c2)C1(C)C (stereo not drawn) [TCMDC-124134] | 67.16
COc1ccc2ccc(F)c(CCN3CCC(NCc4cc5c(cn4)OCCO5)CC3)c2n1 [TCMDC-136226] | 1.241
Cc1ccc(C(=O)Nc2cccc(CN3CCCN(Cc4ccc(O)cc4)CC3)c2)cc1 [TCMDC-141815] | 21.11
COc1ccc(CN2CCC(NCc3ccc(C(F)(F)F)cc3)CC2)cc1 [TCMDC-141653] | 11.64
CCN(CCO)Cc1ccc(-c2ccc(NS(=O)(=O)c3cccc4cccnc34)cc2)cc1 [TCMDC-136477] | -29.46
COc1cc(COc2c(C)nc(N)nc2N)cc(OC)c1OC [TCMDC-131346] | 7.837
Nc1nccc(-c2ccc3c(-c4cccc(F)c4)cnc(N)c3c2)n1 [TCMDC-134545] | -1.877
CCOC(=O)NC1=NC(C)(C)N(OCCCOc2cc(Cl)c(Cl)cc2Cl)C(N)=N1 [TCMDC-131741] | -6.814
NCC1CCCN1Cc1ccc(-c2ccc(-c3nc4ccccc4[nH]3)s2)cc1 (centres unmarked) [TCMDC-132988] | 37.26
CC(=O)N1N=C(c2ccc(F)cc2)Sc2c1nc(C1CCCCC1)n2C(C)=O [TCMDC-125190] | 77.23
CN(C)c1cc(NC(=O)Nc2ccc(SC(F)(F)F)cc2)c2ccccc2n1 [TCMDC-123994] | 86
Cc1nn(-c2ccccc2)nc1C(=O)N(Cc1ccc(-c2ccc(CNCCc3ccc(S(C)(=O)=O)cc3)cn2)cc1)C1CC1 [TCMDC-141523] | 39.99
CC(=O)Nc1nc(C(=O)Nc2cccc(-c3cccc(-c4nc5ccccc5[nH]4)c3)c2)cs1 [TCMDC-137121] | -11.21
CCCCCn1c(Sc2ccc(C#N)c([N+](=O)[O-])c2)nnc1-c1cc(OC)cc(OC)c1 [TCMDC-135588] | -41.27
O=C(CC1SC(N2N=C(c3cccs3)CC2c2ccccc2)=NC1=O)Nc1ccc(Cl)cc1 (centres unmarked) [TCMDC-124762] | 14.18
C[C@@H](CC1CCCCC1)NCc1cccc(NS(=O)(=O)c2ccc(O)c(-c3ccno3)c2)c1 [TCMDC-141485] | 41.65
COc1ccc(OC)c(CNCC(O)c2cc(C(F)(F)F)cc(C(F)(F)F)c2)c1 (centres unmarked) [TCMDC-140306] | 38.32
O=C(O)C(F)(F)F.O=C1CCCN1CCCNCc1ccc(-c2ccc(-c3nc4cc(C(F)(F)F)ccc4[nH]3)cc2)cc1 [TCMDC-132760] | 37.39
CN1CCCN(Cc2cccc(-c3ccc(NC(=O)c4cccc(Cl)c4)cc3)c2)CC1 [TCMDC-132664] | 44.2
O=S(=O)(Nc1ccc(CCN2CCC(N3CCCCC3)CC2)cc1)c1ccccc1C(F)(F)F [TCMDC-134080] | 79.99
